Test results reported in the supplement of paper PMC12636033.
± gives the standard deviation of the averaged measurements. Whole data set: some 33,000 sequences, median “E-score (rank enrichment, -0.5 to 0.5)” near -0.0043, cut for the highest 2% near 0.24. Many of the other results were omitted from the sample, so the highest values are more common in it than they were.

system: 2Sp-muMax20 (muMax20 with two 2,6-bis(methyl)pyridine Cys staples); experiment: PBM 8-mer E-score (E-score (rank enrichment, -0.5 to 0.5)); higher = stronger preferential binding
Procedure: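 Protein binding microarray (universal PBM chip covering all 10-mers in fixed probe flanks) with chemically synthesized human Max(13-93) bHLH-LZ analogs (not full-length Max) bearing noncanonical residues (hArg, Tha, Aib, Nle at 65) and aromatic Cys staples. Read-out per 8-mer (and its reverse complement): E-score (rank-based enrichment, -0.5 to 0.5) and Z-score of median probe intensity.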

Sequence | PBM 8-mer E-score
AGCGCCAC | -0.0643 ± 0.017
AATAACAA | 0.259 ± 0.041
ATGTTTAG | 0.22 ± 0.022
GCTGATTA | 0.273 ± 0.011
AGCCACGG | -0.2315 ± 0.00033
CTGCATTC | -0.000675 ± 0.052
CATTCCTA | 0.0858 ± 0.042
ACCTTATG | 0.0929 ± 0.036
ACGCCTTC | -0.0956 ± 0.053
ATATGGGC | 0.249 ± 0.04
TGTTCCAA | -0.0197 ± 0.029
CATATAGG | 0.145 ± 0.0097
CGCCCAAA | 0.0607 ± 0.014
AATACCTA | 0.244 ± 0.03
TCATCTAA | 0.00256 ± 0.03
TACGAGAA | 0.0414 ± 0.0095
AATGTGGC | 0.124 ± 0.005
AAACGTGG | 0.0452 ± 0.042
CTTAATGA | 0.0929 ± 0.029
CTCATGTA | 0.0793 ± 0.033
GATACGCA | 0.0806 ± 0.032
GTGGGGAA | 0.277 ± 0.027
AACAATAA | 0.134 ± 0.036
CAATGACA | 0.128 ± 0.054
CTGGGCGC | 0.0231 ± 0.038

Sequence | PBM 8-mer E-score
GACACCGA | -0.215 ± 0.025
CCCCATAA | 0.254 ± 0.037
CATTCAAA | 0.256 ± 0.027
ATACAGTG | 0.248 ± 0.065
CTACCGGA | -0.147 ± 0.0082
ATTTTGTG | 0.0633 ± 0.081
GATGCGCC | -0.0256 ± 0.014
CCTCTTAG | -0.00532 ± 0.11
ATCAATTG | 0.255 ± 0.068
CCTTTTCA | 0.29 ± 0.03
AAATATTC | 0.249 ± 0.043
CGAGGACC | -0.245 ± 0.046
AGTATATA | 0.273 ± 0.03
ACGTCGCA | -0.0865 ± 0.15
CTCAACTC | 0.0172 ± 0.017
AACATAAG | 0.0487 ± 0.042
CAGGGGGA | 0.00992 ± 0.059
AACAATTC | 0.166 ± 0.067
ACATATCG | 0.115 ± 0.042
CCCCCAGC | -0.295 ± 0.034
AATGTGGG | 0.246 ± 0.00061
ATCTACTG | 0.0117 ± 0.033
ACGCACGC | 0.157 ± 0.12
AATGCATA | 0.16 ± 0.074
ATCTTAAT | 0.165 ± 0.044

Sequence | PBM 8-mer E-score
ACGCTACA | 0.161 ± 0.04
GGGGTCGA | -0.0201 ± 0.04
AGAGTTGC | -0.124 ± 0.013
CACACCCG | -0.15 ± 0.012
CGCAAATC | -0.0745 ± 0.17
GATGTATA | 0.107 ± 0.023
ATTCATTA | 0.176 ± 0.007
GCCCGCCA | -0.0439 ± 0.026
CTTATGAC | 0.0201 ± 0.0061
TGGGGGAA | 0.0001 ± 0.016
AGGGTATG | 0.178 ± 0.066
CCCCGCCC | 0.295 ± 0.048
ATCATGAA | 0.144 ± 0.037
ATAGTAAA | 0.274 ± 0.033
ATTTGGGG | 0.253 ± 0.052
ATAGGGGA | 0.138 ± 0.033
CACATTAC | 0.2476 ± 0.0022
ACATCGAG | 0.0846 ± 0.046
CTTTACGA | -0.0477 ± 0.0036
ACGTGCTC | 0.259 ± 0.027
TAATGTGA | 0.266 ± 0.01
ATAAATAT | 0.263 ± 0.021
GGCTGGGA | -0.0185 ± 0.052
AAAGTATA | 0.236 ± 0.03
ACCGGTCG | -0.287 ± 0.03

Sequence | PBM 8-mer E-score
ATGATGTA | 0.131 ± 0.049
AAGTTCTA | 0.0127 ± 0.022
ACACCGCT | -0.116 ± 0.068
AGTCTCGA | 0.0438 ± 0.016
ACGAGCCG | -0.0923 ± 0.041
CGAAGGAA | -0.209 ± 0.023
CCGTGACG | -0.127 ± 0.12
CACACGTA | 0.0876 ± 0.11
ACATGTTC | 0.161 ± 0.04
ATGGCATC | 0.193 ± 0.081
AGCGCTAA | -0.0615 ± 0.022
CGCGGTCA | -0.174 ± 0.092
AACACTCC | -0.151 ± 0.012
ATGCTTTC | 0.125 ± 0.017
ATGCGTAA | 0.238 ± 0.025
TATGCCGA | -0.0358 ± 0.062
CGGAATTC | -0.121 ± 0.019
CAAGTGTG | 0.119 ± 0.073
ACTGAGGG | -0.0464 ± 0.034
AGACGTGC | -0.145 ± 0.021
AAAGTTTA | 0.206 ± 0.054
CATAATAG | 0.237 ± 0.028
GTCTCGTA | -0.016 ± 0.023
CTACCCCA | 0.283 ± 0.011
CAGCATGA | 0.131 ± 0.046

Sequence | PBM 8-mer E-score
AGACCGCG | 0.0661 ± 0.0043
GAGCATGA | 0.154 ± 0.055
AGTGCCCG | -0.183 ± 0.011
CCATTATA | 0.257 ± 0.045
CAGTGGCA | -0.004 ± 0.031
CAACTTGC | -0.157 ± 0.011
CCCTCCCC | 0.142 ± 0.11
CCAGACCC | -0.142 ± 0.016
GGGATCGA | 0.0419 ± 0.04
CTATTTTA | 0.224 ± 0.026
TACCAACA | 0.163 ± 0.027
ATATCATG | 0.147 ± 0.035
GTCTCTCA | -0.0452 ± 0.0099
ATCCAAGA | -0.0976 ± 0.054
GCCGTTCC | -0.21 ± 0.089
ACCACGTA | -0.0775 ± 0.034
GAGTTATA | 0.104 ± 0.048
AAATATAA | 0.255 ± 0.03
ATGCATAC | 0.258 ± 0.12
CGTAGTTC | -0.126 ± 0.036
AAACTCGT | -0.0113 ± 0.038
ACTCTAGC | -0.0888 ± 0.0064
GTTACCGA | -0.284 ± 0.013
AGTTGAAA | -0.0343 ± 0.15
ACTGTGCC | 0.0364 ± 0.042

Sequence | PBM 8-mer E-score
AATCACAA | 0.144 ± 0.036
TGGTGTAA | 0.135 ± 0.039
GACGAGCA | 0.0874 ± 0.014
AATAGTGA | -0.033 ± 0.029
CGCTACCA | -0.1194 ± 0.00063
CGCTATAG | 0.0363 ± 0.071
ACACATAG | -0.0161 ± 0.023
CGCACGCG | 0.178 ± 0.032
ACAAGCAC | -0.115 ± 0.13
AGTGTAAT | 0.114 ± 0.14
CGCTGGAG | -0.172 ± 0.023
CATGCATG | 0.382 ± 0.024
ACGCATAA | 0.164 ± 0.07
AAATATTA | 0.28 ± 0.067
GCACAACC | -0.26 ± 0.11
TGGTATAA | 0.219 ± 0.019
ACGCATAG | -0.0802 ± 0.035
AGTGTGTA | 0.0578 ± 0.047
CTTGTATC | 0.141 ± 0.019
CTAATCTA | 0.0847 ± 0.035
AACTTACC | -0.00702 ± 0.031
CATGCAAC | 0.281 ± 0.056
CAGTCTCA | -0.0913 ± 0.013
ATCTAGTA | 0.0613 ± 0.095
CCCCCTTC | -0.195 ± 0.12

Sequence | PBM 8-mer E-score
CATATTGG | 0.251 ± 0.0054
TAGGATAA | 0.0706 ± 0.063
GTGTGGCA | 0.0191 ± 0.059
AGCCTCTG | -0.079 ± 0.05
CCGCATCG | -0.258 ± 0.046
AAATGTAT | 0.0866 ± 0.053
CGAGAAAA | -0.0823 ± 0.086
CATATTAC | 0.0498 ± 0.065
TACCCTGA | 0.0285 ± 0.0041
CCATAATC | 0.159 ± 0.019
AACGCCTT | -0.0913 ± 0.021
CGTACGAA | 0.19 ± 0.0087
TACAAGAA | 0.213 ± 0.018
ATGATACA | 0.274 ± 0.042
AGGGCTCG | -0.212 ± 0.027
CTAGGACC | -0.182 ± 0.025
AATCCACT | -0.0636 ± 0.11
ATGGTATG | 0.0455 ± 0.0021
CCCTCCCA | 0.353 ± 0.04
GCAATCCC | 0.107 ± 0.035
GTATAATA | 0.26 ± 0.018
AAAGGGGT | 0.123 ± 0.013
